Measurements reported in PubChem BioAssay AID652062 (Broad Institute, 2013).
About 1,100 (79%) of roughly 1,400 compounds were called active.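 How the source made its calls: active means fitted half-maximal concentration of a falling signal no higher than twice the top valid dose in every test run; inconclusive means runs disagree, or flat partial inhibition, or poor fit; inactive means every run inactive: flat, wrong direction, or potency beyond limit.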 So high a share suggests a set chosen from earlier hits. Not all results are given here. Potency and affinity values are given separately.

Assay: HIV-1 AD8 envelope cell-cell fusion blockers – cherry-pick, dose response (AID 652062)
Settings: HeLa-AD8 Env / CEM-CCR5 cell fusion, luciferase; at 35 µM (top of the series) unless noted

SMILES	activity change, negative = inhibition
COC(=O)[C@H](Cc1ccccc1)NC(=O)Cn1cnc(C(=O)Nc2ccc(C)c(C)c2)n1	23.2%
CCOc1ccccc1C(=O)NCC(=O)NNC(=O)CN(C)S(=O)(=O)c1ccc(Cl)cc1	-52.6%
Nc1c(S(=O)(=O)c2ccccc2)cnc2c(-c3ccc(F)cc3)cnn12	63.4% [at 16 µM]
COc1ccc(OC)c(-c2cc(C(=O)Nc3c(C)nn(Cc4ccc(Cl)cc4)c3C)no2)c1	-43.8%
Cc1ccc2c(c1)c1c3n2CCN(CCC#N)C3CCC1 (configuration not stated)	81.2%
N#C[C@H]1[C@@H](c2ccccc2/C=C/c2ccccc2)[C@@H](CO)N1S(=O)(=O)c1cccc(F)c1	108%
N#C[C@@H]1[C@H](c2ccc(-c3ccccc3F)cc2)[C@@H](CO)N1C(=O)c1ccccn1	-32.3%
CCC(=O)N(C)C(c1ccccc1Cl)c1nnnn1-c1c(C)cccc1C (configuration not stated)	49.6%
Cc1ccc(S(=O)(=O)N(C)C)cc1NC(=O)C(C)N(C)CCOc1ccc(Cl)cc1 (configuration not stated)	-21.5% [at 8 µM]
COc1ccc(NC(=O)CN2CCC(C(N)=O)(N3CCCCC3)CC2)cc1	-10%
COCC(=O)N(C)C[C@H]1Oc2ncc(Br)cc2C(=O)N([C@H](C)CO)C[C@H]1C	50.8%
COCCCNC(=O)c1sc2ncnc(N3CCc4ccccc4C3)c2c1C	60.7%
O=C(c1ccccc1)N1CCN(c2ncnc3sc4c(c23)CCC4)CC1	-54.4%
Cc1ccc(C2Oc3ccccc3C3=C2C(c2cccs2)n2ncnc2N3)cc1 (configuration not stated)	12.9%
CC(NNC(=S)N1CCCCCC1)c1ccc2ccccc2n1 (configuration not stated)	-26.1%
CN1CC(c2ccccc2)C2(SC(=S)N(Cc3ccco3)C2=O)C12C(=O)Nc1ccccc12 (configuration not stated)	-103%
C[C@H]1CN([C@@H](C)CO)C(=O)c2cccc(NC(=O)c3ccncc3)c2O[C@@H]1CN(C)C(=O)Nc1cccc2ccccc12	63.7%
CNC[C@H]1Oc2c(NC(=O)Nc3cccc4ccccc34)cccc2C(=O)N([C@H](C)CO)C[C@H]1C	104%
O=C(NCc1cccc(F)c1)[C@@H]1[C@@H](CO)[C@@H]2Cn3c(ccc(-c4cccnc4)c3=O)[C@H]1N2CC1CC1	1.91%
NC(=S)c1ccc(OCCCc2ccccc2)cc1	30.2%
O=C(C[C@@H]1C=C[C@@H](NC(=O)c2ccccc2)[C@H](CO)O1)NCc1ccc(Oc2ccccc2)cc1	-28.3%

SMILES	activity change, negative = inhibition
C[C@@H]1CN([C@H](C)CO)C(=O)c2cccc(NS(=O)(=O)c3ccc(Cl)cc3)c2O[C@@H]1CN(C)Cc1ccc(Cl)c(Cl)c1	-25.6%
C[C@H]1CN([C@@H](C)CO)C(=O)c2cccc(NS(=O)(=O)c3ccc(Cl)cc3)c2O[C@@H]1CN(C)Cc1ccc(C(F)(F)F)cc1	9.5%
CN(C)CC(=O)Nc1ccc2c(c1)[C@H]1C[C@@H](CC(=O)NCCc3ccccc3)O[C@H](CO)[C@H]1O2	14.9% [at 30 µM]
COc1cccc(S(=O)(=O)N[C@H]2CC[C@H](CC(=O)NCc3ccncc3)O[C@@H]2CO)c1	30.8%
Cc1ccc2c(c1)C(=C(C#N)C#N)CCN2	85.1%
C[C@H]1CN([C@@H](C)CO)S(=O)(=O)c2ccc(-c3ccc(F)cc3)cc2O[C@H]1CN(C)Cc1cccc(F)c1	-95%
C[C@@H]1CN([C@H](C)CO)S(=O)(=O)c2ccc(-c3ccccc3)cc2O[C@@H]1CN(C)Cc1ccccc1	-17.9%
C[C@H]1CN([C@@H](C)CO)S(=O)(=O)c2ccc(-c3cccc(C#N)c3)cc2O[C@H]1CN(C)Cc1cccc(F)c1	4.15%
COc1cc(-c2cc(OC)c(O)c(OC)c2)cc(OC)c1O	27.9%
CCc1nc(N2CCCCC2)c2oc3ccccc3c2n1	16.4%
CCc1nc(N2CCCCC2C)c2oc3ccccc3c2n1 (configuration not stated)	131%
C=CCN1C(=S)CC(c2ccccc2)=Nc2ccccc21	1.53%
C[C@@H]1CN([C@@H](C)CO)S(=O)(=O)c2ccc(C3=CCCC3)cc2O[C@@H]1CN(C)C(=O)C1CCOCC1	50.5%
C[C@H](CO)N1C[C@H](C)[C@@H](CN(C)Cc2ccncc2)Oc2cc(C3=CCCCC3)ccc2S1(=O)=O	57.2% [at 15 µM]
COc1ccc(Nc2ncc(C(=O)N3CCN(c4ccc(F)cc4)CC3)c3ccccc23)cc1	0.701%
COc1ccc2[nH]c3c(N4CCC(O)(c5cccc(C(F)(F)F)c5)CC4)ncnc3c2c1	-33.8%
C[C@@H]1CN([C@@H](C)CO)C(=O)c2cccc(NS(=O)(=O)c3ccc(F)cc3)c2O[C@@H]1CN(C)Cc1ccc(C(F)(F)F)cc1	-35.8%
Cc1noc(C)c1S(=O)(=O)Nc1cccc2c1O[C@H](CN(C)Cc1ccc(C(F)(F)F)cc1)[C@H](C)CN([C@H](C)CO)C2=O	36.8%
C[C@@H]1CN([C@H](C)CO)C(=O)c2cccc(NS(=O)(=O)c3ccc(F)cc3)c2O[C@@H]1CN(C)Cc1ccc(C(F)(F)F)cc1	-28.7%
COc1ccc(CCNC(=O)COC(=O)c2cccn2C)cc1	-11.1%
O=S(=O)(NCC[C@@H]1CC[C@@H](NS(=O)(=O)c2ccccc2Cl)[C@H](CO)O1)c1ccc(Cl)cc1	68.7%

SMILES	activity change, negative = inhibition
O=S(=O)(NCC[C@H]1CC[C@H](NS(=O)(=O)c2ccccc2Cl)[C@H](CO)O1)c1ccc(Cl)cc1	67.6% [at 30 µM]
Cc1ccc2c(C)nc(Nc3nc(CSc4nnnn4-c4ccccc4)cc(=O)[nH]3)nc2c1	-21.8%
C=CCOc1c(Br)cc(CNc2ccc(NC(=O)C(C)C)c(OC)c2)cc1OC	129%
Cc1ccc(NC(=O)c2ccc(OCC3CCCO3)cc2)cc1Cl (configuration not stated)	-7.89%
CC(NC(=O)c1ccccc1NC(=O)CN1CCc2ccccc2C1)c1ccccc1 (configuration not stated)	-3.06%
O=C1c2cccnc2C(Nc2ccc(S(=O)(=O)N3CCCCCC3)cc2)N1Cc1ccccc1 (configuration not stated)	-20.4%
O=C1c2cccnc2C(Nc2ccc(S(=O)(=O)N3CCCCC3)cc2)N1Cc1ccccc1 (configuration not stated)	6.27%
CCCc1cc(C(=O)NCc2ccc(OC)cc2)no1	14.3%
Cc1noc(C)c1S(=O)(=O)N(C)C[C@H]1Oc2ccc(NC(=O)Nc3ccccc3)cc2CC(=O)N([C@H](C)CO)C[C@H]1C	14.5%
CCNC(=O)C[C@@H]1CC[C@@H]2[C@H](COC[C@@H](O)CN2C(=O)c2ccccn2)O1	66.2%
CC(C)NC(=O)N(C)C[C@@H]1Oc2ccc(NC(=O)C3CC3)cc2CC(=O)N([C@H](C)CO)C[C@H]1C	-3.87%
CC(C)NC(=O)N(C)C[C@@H]1Oc2ccc(NC(=O)C3CC3)cc2CC(=O)N([C@@H](C)CO)C[C@@H]1C	-3.66%
Nc1ncn([C@H]2C[C@H](O)[C@@H](CO)O2)c(=O)n1	8.34%
C[C@@H]1CN([C@@H](C)CO)S(=O)(=O)c2ccc(-c3ccccc3)cc2O[C@H]1CN(C)S(C)(=O)=O	54.4%
Nc1nc2c(ncn2[C@@H]2O[C@H](C(=O)NCC(c3ccccc3)c3ccccc3)[C@@H](O)[C@H]2O)c(=O)[nH]1	19.5%
C[C@@H]1CN([C@H](C)CO)C(=O)c2cccc(NS(=O)(=O)c3cn(C)cn3)c2O[C@H]1CN(C)C(=O)Nc1ccc(F)cc1	0.184%
CCN(CCn1cccn1)C(=O)CC1C(=O)NCCN1CCc1ccccc1 (configuration not stated)	27.6%
O=C(CC1C(=O)NCCN1Cc1cccc(F)c1)NC1CCCCC1 (configuration not stated)	73.6%
CCCCNC(=O)C[C@H]1C[C@@]2(C(=O)OC)C(=C[C@H](C(C)(C)C)O[C@@H]2C)N(Cc2ccc3c(c2)OCO3)C1=O	26.7%
Cc1ccc2c(c1)c1c3n2CCN(CC(N)=O)C3CCC1 (configuration not stated)	38.7%
Cc1ccc(-n2ncc3c(N4CCN(c5ccccc5)CC4)ncnc32)c(C)c1	-35.1%

SMILES	activity change, negative = inhibition
Cc1ccc(Cn2ncc3c(N4CCN(c5ccc(C)cc5)CC4)ncnc32)cc1	-19.9%
COc1ccc(NS(=O)(=O)c2cccc(C(=O)NNC(=O)CNC(=O)c3ccc(C)cc3)c2)cc1	3.44%
CCOC(=O)[C@]12CCC=C1N(Cc1ccc3c(c1)OCO3)C(=O)[C@H](CC(=O)NCC13CC4CC(CC(C4)C1)C3)C2	17.3% [at 16 µM]
COC(=O)[C@]12CCCCC=C1N(Cc1ccco1)C(=O)[C@H](CC(=O)NCCc1ccccc1OC)C2	99.6%
C[C@@H]1CN([C@H](C)CO)C(=O)c2cc(NC(=O)Nc3ccccc3)ccc2O[C@@H]1CN(C)S(=O)(=O)c1ccccc1	138%
CCOC(=O)[C@@H]1[C@H]2COc3cc(OC)ccc3[C@H]2N2C(=O)N(c3cccc(F)c3)C(=O)[C@@]12C	236%
C[C@H]1CN([C@@H](C)CO)C(=O)c2cccc(NC(=O)Nc3ccc(C(F)(F)F)cc3)c2O[C@H]1CN(C)S(=O)(=O)c1ccccc1	-14.4%
CCN(CC)S(=O)(=O)c1ccc(NC(=O)Nc2cccc(C(F)(F)F)c2)cc1	-121%
CCc1nnc(NC(=O)[C@@H](NC(=O)c2cccc(S(=O)(=O)N(CC)CC)c2)C(C)C)s1	52.6%
O=C(NCc1ccco1)c1ccc(Cn2c(=O)c3ccccc3n(Cc3cccc(F)c3)c2=O)cc1	15.9%
CCCCCn1c(C(C)NC(=O)CCC)nc2ccccc21 (configuration not stated)	-19.3%
COc1cc2c(c(OC)c1OC)[C@@]1(c3ccccc3)CCCC[C@H]1[C@@H]2NC(=O)C(F)(F)F	-28.2%
Cc1ccc(NS(=O)(=O)c2cc(C(=O)N(C)C3CCN(C)CC3)ccc2Cl)cc1Cl	81.1%
CCN(c1nc(N)c(C(=O)N=C(N)N)nc1Cl)C(C)C	-8.55%
Cc1[nH]c2ccccc2c1/C=N\NC(=O)c1ccccc1Cl	8.5%
CN1CCc2ccccc2Cc2[nH]c3ccccc3c2CC1	-17.8%
CC(C)OCCCn1c(=S)[nH]c2ccc(N3CCOCC3)cc2c1=O	-27.3%
O=C(NCc1ccccc1)[C@@H]1CCCN1C(=O)[C@@H]1CCCN1C(=O)c1cccc2ccccc12	-3.32%
Cc1cc(C(=O)N2CCC(C(=O)O)CC2)c(C(F)(F)F)o1	-10.2%
